Screens: PubChem, Johns Hopkins Ion Channel Center
KCNQ2 pot = potentiators of rat KCNQ2 potassium channel; Potassium voltage-gated channel subfamily KQT member 2 (Rattus norvegicus), O88943; CHO-K1 KCNQ2, FluxOR thallium flux fluorescence; active compounds read high; B-score at 10 µM; 310,000 compounds, 0.54% hits; AID 2239, 2010;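 active = fluorescence ratio B-score at least 3 SD of library B-scores, with initial fluorescence B-score within 3 of them, cut at about 5.3 in these data; same plate scores as AID 2156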;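 also: B-score of peak minus minimum over baseline fluorescence ratio after K+ and Tl+ stimulus; positive B-score means potentiation of KCNQ2 with more thallium influx and brighter signal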
Target sequence (O88943 whole entry, looked up): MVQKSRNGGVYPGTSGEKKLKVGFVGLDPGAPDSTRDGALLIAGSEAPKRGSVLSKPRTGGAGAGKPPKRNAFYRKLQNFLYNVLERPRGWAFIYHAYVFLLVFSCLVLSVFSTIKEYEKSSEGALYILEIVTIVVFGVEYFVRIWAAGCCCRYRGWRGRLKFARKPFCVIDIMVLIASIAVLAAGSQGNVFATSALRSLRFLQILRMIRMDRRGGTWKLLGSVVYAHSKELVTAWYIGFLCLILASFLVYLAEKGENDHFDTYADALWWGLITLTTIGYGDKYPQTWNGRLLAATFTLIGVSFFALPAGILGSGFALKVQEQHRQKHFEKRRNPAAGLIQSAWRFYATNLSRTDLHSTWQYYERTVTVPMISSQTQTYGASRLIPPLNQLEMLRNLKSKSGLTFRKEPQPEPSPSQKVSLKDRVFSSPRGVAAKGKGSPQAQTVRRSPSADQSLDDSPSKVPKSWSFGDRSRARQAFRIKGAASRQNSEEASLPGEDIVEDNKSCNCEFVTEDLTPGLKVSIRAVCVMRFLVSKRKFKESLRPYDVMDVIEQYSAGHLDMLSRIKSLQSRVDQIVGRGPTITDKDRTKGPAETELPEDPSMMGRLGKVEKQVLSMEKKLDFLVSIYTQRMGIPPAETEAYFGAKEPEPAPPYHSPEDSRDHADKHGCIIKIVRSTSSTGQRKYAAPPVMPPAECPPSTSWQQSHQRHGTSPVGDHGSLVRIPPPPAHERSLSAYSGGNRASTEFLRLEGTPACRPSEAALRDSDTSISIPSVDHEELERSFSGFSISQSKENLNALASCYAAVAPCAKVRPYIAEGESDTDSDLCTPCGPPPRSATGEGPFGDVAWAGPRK
KCNQ2 inh = rat KCNQ2 potassium channel inhibitors, primary screen, cell-based, CHO-K1, FluxOR thallium flux, B-score | B-score at 10 µM | 310,000 compounds, 1.1% hits | 20 min; active compounds read low | Potassium voltage-gated channel subfamily KQT member 2 (Rattus norvegicus), O88943;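 active = fluorescence ratio B-score at most minus 3 library SDs, with starting brightness B-score within 2 library SDs, cut at about -5.5 in these data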
KCNQ2 block conf = rat KCNQ2 potassium channel inhibitors, confirmation, cell-based, thallium flux; shares compounds with KCNQ2 inh; KCNQ2-expressing cells, inhibition; active compounds read low; activity change, negative = inhibition, % at 10 µM; 1,000 compounds, 57% hits
KCNQ1 spec = human KCNQ1 channel inhibition, counter-screen for KCNQ2 inhibitor project, cell-based, FluxOR thallium flux; shares compounds with KCNQ2 inh; KCNQ1-expressing cells, FluxOR thallium flux fluorescence; active compounds read low; activity change, negative = inhibition, % at 10 µM; 1,000 compounds, 15% hits; AID 493026, 2011;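 active = activity change at least 3 SD of negative controls below their mean in both duplicate wells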;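 also: CHO cells stably transfected with KCNQ1 and depolarized by potassium stimulus; peak minus minimum fluorescence over baseline after thallium addition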
CHO Tl ctr = thallium flux change in parental CHO cells, counter-screen for KCNQ2 inhibitor project; AID 493029, 2011; shares compounds with KCNQ2 inh; active compounds read low; activity change, % at 10 µM; 1,000 compounds, 14% hits
KCNQ2 inh confirm = rat KCNQ2 channel inhibitors, confirmation, cell-based, automated patch clamp, single concentration. shares compounds with KCNQ2 inh. 550 compounds, 49% hits. KCNQ2-expressing cells, automated patch clamp current. calls only at 10 µM
Kir21 conf inh = mouse Kir2.1 channel blockers, retest, confirmation, cell-based, FluxOR thallium flux, duplicate. shares compounds with KCNQ2 pot. Kir2.1-expressing cells, FluxOR thallium flux fluorescence; active compounds read low. Tl flux remaining, % of negative control (active compounds read low), % at 10 µM. 2,300 compounds, 41% hits. AID 2032, 2009;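 active = Primary-screen hit whose thallium flux fell at least 3 control SD below untreated wells in both duplicates, with normal baseline fluorescence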
HEK293 ctr = alters thallium flux in parental HEK293 cells, Kir2.1 counter-screen. FluxOR signal as % of negative control (100 = no effect), % at 10 µM. 2,300 compounds, 19% hits. AID 2105. shares compounds with KCNQ2 pot. FluxOR thallium flux fluorescence; 0% = unstimulated blank wells;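 active = dye signal at least 3 control SD above or below untreated wells in both duplicates, raw fluorescence within 3, either direction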;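 also: percent is based on the flux ratio of peak minus minimum fluorescence over baseline F0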
Kir2-1 sel = mouse Kir2.1 channel activation off-target, confirmation, selectivity assay for KCNQ2 potentiator project, cell-based, HEK293, FluxOR thallium flux | HEK293 Kir2.1, FluxOR thallium flux fluorescence | activity over 3SD threshold, % at 10 µM | 1,200 compounds, 2% hits | AID 2345, 2010 | shares compounds with KCNQ2 pot;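 active = fluorescence ratio rise of at least 3 SD above the vehicle-control mean, seen in both replicates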
Of the large screens only hits and unclear results are named; the others gave an inactive call (follow-up assays come after a bar, where shown). Shown are actives, neighbours in structure and some others; about 1.6% of the full set was active somewhere. Unless noted, no rule for the calls is given here.

CN1c2ccccc2C(C)(C)[C@]12C=Cc1cc(O)ccc1O2	KCNQ2 inh -9.52 | KCNQ2 block conf -34.0% | KCNQ1 spec inactive | CHO Tl ctr inactive | KCNQ2 inh confirm inactive | Kir21 conf inh inactive | HEK293 ctr inactive
O=C(N/N=C/c1ccccn1)c1cc(-c2ccc(Br)cc2)nc2ccccc12	none
CNC[C@H](Cc1ccccc1)NC[C@@H](Cc1cccc2ccccc12)NCCc1ccc(C)cc1	KCNQ2 inh -8.44 | KCNQ2 block conf inactive | KCNQ1 spec inactive | CHO Tl ctr inactive | Kir21 conf inh 14.0% | HEK293 ctr inactive
CCCOc1ccc(CCC(=O)N/N=C/c2ccco2)cc1	none
CCCCCCCNC(=O)C1(CC2CC(c3cccc(Br)c3)=NO2)CCNCC1 (centres undefined)	KCNQ2 inh -8.63 | KCNQ2 block conf -41.5% | KCNQ1 spec -43.0% | CHO Tl ctr -45.0% | KCNQ2 inh confirm active | Kir21 conf inh 37.0% | HEK293 ctr inactive
CC(=O)Oc1ccc([C@@H]2COc3c(ccc4c3C=CC(C)(C)O4)C2)c(OC(C)=O)c1	none (no result: KCNQ2 pot)
CN(C)CCCNC(=O)/C(=C\c1ccc(-c2ccc(Br)cc2)o1)NC(=O)c1ccccc1	none (no result: KCNQ2 pot)
O=S(=O)(Cc1ccccc1)N1CCN(c2ncccn2)CC1	none (no result: KCNQ2 pot)
O=C(COc1ccccc1)N1CCN(C(=O)c2ccccc2F)CC1	none (no result: KCNQ2 pot)
O=C(CCC(=O)N1CCN(S(=O)(=O)c2ccc(Cl)cc2)CC1)Nc1ccc(Cl)cc1Cl	none
Cc1ccc(C(=O)Nc2cccc(C(=O)O)c2)cc1	none
COC(=O)c1ccc2c(c1)C(C)(C)C(/C=C/c1ccc(OC)c(OC)c1OC)=[N+]2C	KCNQ2 inh -15.8 | KCNQ2 block conf -70.0% | KCNQ1 spec -66.5% | CHO Tl ctr -60.5% | KCNQ2 inh confirm inactive | Kir21 conf inh 31.0% | HEK293 ctr inactive
OCCNc1nc(Nc2ccc(Br)cc2)nc2ccccc12	KCNQ2 inh -12.2 | KCNQ2 block conf -26.0% | KCNQ1 spec inactive | CHO Tl ctr inactive | KCNQ2 inh confirm inactive | Kir21 conf inh 30.5% | HEK293 ctr inactive
CCOc1ccc(NC(=O)C2CCCN2S(=O)(=O)c2ccc3c(c2)C(C)(C)C(=O)N3C)cc1 (centres undefined)	none
COc1ccc(OCC(=O)C2CC2)c(C#N)c1	none (no result: KCNQ2 pot)
NC(N)=N/N=C/c1ccc(OCc2ccc(Cl)cc2)cc1	KCNQ2 inh -9.63 | KCNQ2 block conf -37.0% | KCNQ1 spec inactive | CHO Tl ctr inactive | KCNQ2 inh confirm active | Kir21 conf inh inactive | HEK293 ctr 76.0%
CC(O)[C@@]1(O)CC[C@H]2[C@@H]3CC[C@H]4C[C@@H](O)CC[C@]4(C)C3=CC[C@@]21C (some centres undefined)	none (no result: KCNQ2 pot)
CC(C)=CCc1c(O)ccc2c1OC(c1ccc(O)c(O)c1)CC2=O (centres undefined)	KCNQ2 inh -8.74 | KCNQ2 block conf inactive | KCNQ1 spec inactive | CHO Tl ctr inactive | Kir21 conf inh 54.5% | HEK293 ctr inactive
Cn1nc(C(=O)NCc2ccccc2Cl)c2c1-c1ccccc1S(=O)(=O)C2	none
CCOc1ccc(C(=O)N2CCCC2)cc1	none
N=c1c2c(-c3ccccc3)c(-c3ccccc3)n(Cc3ccccc3)c2ncn1CCO	KCNQ2 inh -7.48 | KCNQ2 block conf inactive | KCNQ1 spec inactive | CHO Tl ctr inactive | Kir21 conf inh 38.5% | HEK293 ctr 63.0%
CNC(=O)NC(=O)C(NC1CCCc2ccccc21)c1ccccc1 (centres undefined)	none (no result: KCNQ2 pot)
O=C(Nc1cccc(CNCCc2c[nH]c3ccccc23)c1)c1ccccc1Cl	none (no result: KCNQ2 pot)
CC(C)Cn1cnc2c(c(-c3ccccc3)c(-c3ccccc3)n2Cc2ccco2)c1=N	KCNQ2 inh -10.4 | KCNQ2 block conf inactive | KCNQ1 spec inactive | CHO Tl ctr inactive | Kir21 conf inh inactive | HEK293 ctr 134.0%
Cc1ccc(OCCCCNC2CCCC(C)C2C)c(C)c1 (centres undefined)	none (no result: KCNQ2 pot) | Kir21 conf inh inactive | HEK293 ctr inactive
COc1ccc(S(=O)(=O)NCc2ccc(C(=O)NCCCN3CC(C)CC(C)C3)cc2)cc1 (centres undefined)	none (no result: KCNQ2 pot)
COc1ccc(-c2cc(C(=O)N3CCOCC3)c3cc(C)ccc3n2)cc1	KCNQ2 inh -7.2 | KCNQ2 block conf -31% | KCNQ1 spec inactive | CHO Tl ctr inactive | KCNQ2 inh confirm active
COc1cc(NC(=O)NCC2CCN(Cc3ccccc3C)CC2)cc(OC)c1OC	none
On1nnc2ccc3ccccc3c21	none
CSCC(=O)N1CCc2ccc(NC(=O)c3ccccc3Cl)cc2C1	none (no result: KCNQ2 pot)
CCOC(=O)CN1C(=O)N[C@@H](c2cccc(F)c2)C(C(=O)OC)=C1C	none (no result: KCNQ2 pot) | Kir21 conf inh inactive | HEK293 ctr inactive
O=C(COc1ccc2c3c(c(=O)oc2c1)CCCC3)NCCCn1ccnc1	none (no result: KCNQ2 pot)
COc1ccc(OCc2n(CC(=O)OC3CC(C)CCC3C(C)C)c3ccccc3[n+]2C)cc1 (centres undefined)	KCNQ2 inh -7.41 | KCNQ2 block conf -21.0% | KCNQ1 spec inactive | CHO Tl ctr inactive | KCNQ2 inh confirm active | Kir21 conf inh 15.5% | HEK293 ctr inactive
O=C(N1CCOCC1)C1(c2ccc(Cl)cc2)CCCC1	none (no result: KCNQ2 pot)
Cc1cc(=O)[nH]c(SCC(=O)N2C(C)CCCC2C)n1 (centres undefined)	none
CN(Cc1ccccc1O)CC1CCCN(CCc2ccc(Cl)cc2)C1 (centres undefined)	KCNQ2 inh -8.98 | KCNQ2 block conf inactive | KCNQ1 spec inactive | CHO Tl ctr inactive | Kir21 conf inh 23.0% | HEK293 ctr inactive
Cc1ccc(C(=O)c2no[n+]([O-])c2C(=O)c2ccc(C)cc2)cc1	KCNQ2 inh -9.7 | KCNQ2 block conf -28.5% | KCNQ1 spec inactive | CHO Tl ctr inactive | KCNQ2 inh confirm inactive | Kir21 conf inh 70.5% | HEK293 ctr 62.5% | Kir2-1 sel inactive
COc1ccc(CNCCc2ccc(Cl)cc2)cc1OCc1ccccc1	KCNQ2 inh -12.7 | KCNQ2 block conf inactive | KCNQ1 spec inactive | CHO Tl ctr inactive | Kir21 conf inh 13.5% | HEK293 ctr inactive
